# Molecular target: T1, Proteasome subunit beta (Trypanosoma cruzi) (UniProt O96673)
# T1 sequence (whole entry): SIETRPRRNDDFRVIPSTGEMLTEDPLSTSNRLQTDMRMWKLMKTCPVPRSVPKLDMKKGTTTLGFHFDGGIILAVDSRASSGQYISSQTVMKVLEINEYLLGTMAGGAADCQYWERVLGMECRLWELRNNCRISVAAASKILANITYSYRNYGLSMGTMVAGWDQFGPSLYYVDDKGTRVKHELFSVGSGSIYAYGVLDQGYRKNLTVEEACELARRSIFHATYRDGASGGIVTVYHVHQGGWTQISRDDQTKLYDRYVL
# Experiment: Trypanosoma cruzi proteasome chymotrypsin-like activity (TcProtChymo) assay.
# Format: functional
# Set-up: scale not given: in the data most compounds retested in dose-response had high values
# Conditions: 9.37 µM
row,SMILES,Percent Effect [%]
1,c1cnn(CC2CCCCN2Cc2cn3ccsc3n2)c1 (stereo not given),9.98
2,CN(Cc1nnc(-c2ccco2)o1)C1CCCN(c2cccnn2)C1 (stereo not given),28.4
3,O=C(NCCn1nc2ccccn2c1=O)c1cccc2[nH]ncc12,21.9
4,Cc1nc(CN2CCCC(CCc3c(F)cccc3F)C2)c[nH]1 (stereo not given),1.37
5,CC(C)CN1C[C@@H]2CN(C(=O)[C@H]3CCCO3)C[C@@H]2C1=O,5.06
6,CC(NC(=O)NCCCn1cncn1)c1ccccc1Cl (stereo not given),7.72
7,Cc1[nH]ccc1C(=O)N1CCCC(c2nccn2Cc2cscn2)C1 (stereo not given),15.2
8,CCn1cc2c(n1)C(COC)CN(Cc1ccccn1)C2 (stereo not given),16.7
9,O=C1CCCc2nccc(-c3ccccc3)c21,27.1
10,c1ccc(OCc2nnc3n2CCN(CC2CCOCC2)C3)nc1,-0.0883
11,CN(C)CC1CN(Cc2ccsc2)Cc2nccn2C1 (stereo not given),18.4
12,CCOc1c(Cl)cccc1NCc1cc(C)on1,15.1
13,O=C(NCc1cc[nH]n1)NCC(c1ccc(F)cc1)N1CCOCC1 (stereo not given),7.93
14,CCc1nccn1C1CCCN(C(=O)c2csc(NC(C)=O)n2)C1 (stereo not given),8.95
15,Cc1ccc(C(=O)N2CCC3(CC2)CCN(CCN(C)C)C3=O)cn1,6.44
16,Cc1ccc(C(=O)N2CCN(Cc3ccsc3)CC2)n1C,5.34
17,CS(=O)(=O)NCc1cc2n(n1)CCCN(Cc1cccc(C#N)c1)C2,13
18,O=C(NCC1CC1)C1CCC2(CCN(C(=O)c3ccccn3)CC2)O1 (stereo not given),-2.66
19,O=C(NCc1cc[nH]n1)N(CCCO)C1CCc2ccccc21 (stereo not given),2.29
20,CCC(NC(=O)CC(F)(F)F)c1ccccc1OCC(=O)N1CCCC1 (stereo not given),13.4

row,SMILES,Percent Effect [%]
1,CNC(=O)c1cccnc1Oc1ccccc1,13.5
2,O=C(CSc1ccc(F)c(F)c1)NS(=O)(=O)c1ccc2c(c1)OCCO2,3.16
3,CCSCCC(=O)NS(=O)(=O)c1ccc2c(c1)OCCO2,4.69
4,CC1CCCCN1Cc1ccc(-c2ccccc2C(=O)O)cc1 (stereo not given),7.39
5,Cc1noc(C)c1C(=O)N1CC[C@H]2C[C@@H](c3nccs3)O[C@@H]2C1,14.2
6,Cn1ccc(CN2CCC(NC(=O)Cc3ccccc3)CC2)cc1=O,6.74
7,O=S(=O)(c1ccccc1)N1CCCCC1c1cc[nH]n1 (stereo not given),13.5
8,COCCN(C)C[C@@H]1CCC[C@@H]2CN(c3cc(OC)ncn3)C[C@@H]21,13.9
9,CC(C)NC(=O)N1CCN(Cc2ccccn2)CC2(CC(=O)N(C)C2)C1 (stereo not given),2.49
10,CCn1nc(C)c(CCNC(=O)C2CCCN(C(=O)N(C)C)C2)c1C (stereo not given),14.6
11,Cc1cccc(C(=O)N2CCCN(Cc3cnn(C)c3)CC2)n1,-6.74
12,COCCC(=O)N1CCn2c(COCC3CC3)cnc2C1C (stereo not given),4.33
13,c1ccc(CNC2CCc3ncnn3C2)nc1 (stereo not given),21.1
14,COCCOc1cccc(C(=O)N2CCCC(n3ccnc3C)C2)c1 (stereo not given),0.877
15,CC(C)N(Cc1nc2c(cnn2C)c(=O)[nH]1)c1ccccc1,1.96
16,Cc1nc(CN2CCCC(CCc3ccc(F)cc3F)C2)c[nH]1 (stereo not given),3.94
17,COCC(C)N(C)C(=O)c1nc(S(C)(=O)=O)n2ccccc12 (stereo not given),-0.256
18,Cc1ccccc1N1CC2(CCN(S(=O)(=O)c3cccs3)C2)CC1=O (stereo not given),8.67
19,Cc1ccc(CN2CCCn3c(nc(Cn4cncn4)cc3=O)C2)s1,7.5
20,Cc1ccc2oc(C(=O)N3CCc4nnc(N(C)C)cc4C3)cc2n1,12.8

# Source: ChEMBL document CHEMBL3988442, “University of Dundee, Small-Polar-MMV Screening Library” (2021)
